Assay results as given in PubChem BioAssay (Tox21).
A number with no mark means an inactive call. Inconclusive results are not listed. Entries that show only a call come without a potency. Active and inactive are the calls of the source. Unless noted, the call rests on the fitted dose curve; in most records, active means well fitted curve in the direction sought with a large enough effect in the repeat runs; inconclusive means weak or mixed curves; inactive means no such curve, though single readings can be large; an effect the other way counts as inactive or inconclusive.

Assays:
[1] = A CellTox Green Cytotoxicity Assay to monitor cytotoxicity in HepG2 cells - 8 hour (AID 1224890); further: nearly all actives have a fitted effect of over 45% in size
Summary of the method: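 Measurements at 0, 8, 16, 24, 32 and 40 h of treatment captured CellTox Green fluorescence in HepG2 cells that had been co-plated with reagent and preincubated 5 h at 37 C/5% CO2.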

[2] = qHTS assay to identify small molecule antagonists of the estrogen receptor alpha (ER-alpha) signaling pathway using the BG1 cell line in the presence of 0.1 nM 17-beta-estradiol - cell viability counter screen (AID 1259241); further: nearly all actives have a fitted effect of over 40% in size
Summary of the method: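 VM7Luc4E2 cells (endogenous ER-alpha, 4×ERE-luciferase), hormone-starved 5 days in charcoal-stripped FBS, were treated with compounds plus 0.1 nM 17beta-estradiol for 22 hr at 37C; viability read in same wells as CellTiter-Fluor live-cell protease fluorescence.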

[3] = qHTS assay to identify small molecule antagonists of the androgen receptor (AR) signaling pathway using the MDA cell line in the presence of 0.5 nM R1881 - cell viability counter screen (AID 1259242); further: nearly all actives have a fitted effect of over 45% in size
Summary of the method: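 Concentration-response screen of compounds for toxicity in MDA-kb2 reporter cells: 16 hr at 37C with 0.5 nM R1881, endpoint live-cell protease fluorescence measured in the reporter wells.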

[4] = target: Estrogen receptor (Homo sapiens) (UniProt P03372); assay: qHTS assay to identify small molecule antagonists of the estrogen receptor alpha (ER-alpha) signaling pathway using the BG1 cell line in the presence of 0.1 nM 17-beta-estradiol (AID 1259244); further: nearly all actives have a fitted effect of over 50% in size
Summary of the method: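 Compounds were tested against 0.1 nM (final) 17beta-estradiol in VM7Luc4E2 cells, which express full-length ER-alpha and an ERE-luciferase reporter; luminescence was recorded following 22 h exposure.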

[5] = qHTS assay to identify small molecule phospholipidosis (PLD) inducers (AID 1259344; active means well fitted curve in the direction sought with a large enough effect; an effect the other way counts as inactive or inconclusive)
Summary of the method: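 After 4 h attachment on collagen I, HepG2 cells were dosed with compound alongside LipidTOX Red, kept 24 h at 37 C, fixed, and imaged for lamellar phospholipid pits.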

[6] = qHTS assay to identify small molecule HDAC inhibitors (AID 1259364);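 further: wild-type HCT-116 cells with endogenous class I/II HDAC activity; top concentration of the series differs between compounds; nearly all actives have a fitted effect of over 45% in size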
Summary of the method: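 Screening used wild-type human colon HCT-116 cells incubated overnight, dosed with compounds for 2 hours, and assayed with a homogeneous luminogenic HDAC I/II reagent for 30 minutes at room temperature.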

[7] = qHTS assay to identify small molecule HDAC inhibitors - cell viability counter screen (AID 1259365); further: series mostly up to about 92 µM; nearly all actives have a fitted effect of over 50% in size
Summary of the method: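 Wild-type HCT-116 cells were seeded at 1,500 per well, incubated overnight at 37 C, then exposed to compounds in DMSO for 2hr. Viability was read by CellTiter-Glo luminescence after 30min at room temperature.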

[8] = qHTS assay to identify small molecule agonists of the sonic hedgehog signaling (Shh) pathway - cell viability counter screen (AID 1259366); further: nearly all actives have a fitted effect of over 50% in size
Summary of the method: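 NIH/3T3-derived 3T3 Gli1-Luc cells (stable Gli1-responsive firefly luciferase reporter) were seeded, rested 4 hr at 37 C/5% CO2, then exposed to compounds in DMSO for 24 hr; viability was read by CellTiter-Fluor fluorescence in the same wells.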

[9] = qHTS assay to identify small molecule antagonists of the sonic hedgehog signaling (Shh) pathway - cell viability counter screen (AID 1259367); further: nearly all actives have a fitted effect of over 55% in size
Summary of the method: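 Conditioned medium drove Shh signaling in 3T3 Gli1-Luc cells exposed to compounds at 37C and 5% CO2. Viability was determined from CellTiter-Fluor fluorescence, with reagent incubated 1 hr after 23 hr of treatment.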

[10] = qHTS assay to identify small molecule agonists of the sonic hedgehog signaling (Shh) pathway (AID 1259368; calls by dose curve; further: series mostly up to about 92 µM; nearly all actives have a fitted effect of over 15% in size)
Summary of the method: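 Hedgehog pathway agonism scored by increased firefly luciferase luminescence in 3T3Gli1-Luc cells treated 24 hr at 37 C; detection used a 30 min room-temperature reagent incubation.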

[11] = qHTS assay to identify small molecule antagonists of the sonic hedgehog signaling (Shh) pathway (AID 1259369; calls by dose curve; further: nearly all actives have a fitted effect of over 45% in size)
Summary of the method: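 NIH/3T3 stable Gli1-Luc clone, 2,000 cells/well, 4hr settle; cpd + conditioned medium 24hr; Luc reagent 30min RT; luminescence.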

[12] = target: Estrogen receptor beta (Homo sapiens) (UniProt Q92731); assay: qHTS assay to identify small molecule agonists of the estrogen receptor beta (ER-beta) signaling pathway (AID 1259377; active means well fitted activation curve with a large enough effect in the signal ratio in the repeat runs, not every such curve was filed as active; the % refers to the signal ratio)
Summary of the method: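 ER-beta-UAS-bla HEK293T (GripTite) cells carrying a UAS-driven beta-lactamase reporter, in medium with 2% charcoal-stripped FBS, were exposed to compounds for 16 hr at 37C; LiveBLAzer B/G FRET substrate was then added and fluorescence read after 2 hours at room temperature.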

[13] = target: Estrogen receptor beta (Homo sapiens) (UniProt Q92731); assay: qHTS assay to identify small molecule antagonists of the estrogen receptor beta (ER-beta) signaling pathway (AID 1259378; active means well fitted inhibition curve with a large enough effect in the signal ratio in the repeat runs, not every such curve was filed as active; the % refers to the signal ratio)
Summary of the method: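 ER-beta-UAS-bla HEK293T (GripTite) cells in 2% charcoal-stripped FBS medium were preincubated 6 hr at 37C, dosed with compound, then stimulated with 1 nM E2 (final) for 16 hr; beta-lactamase reporter read by B/G FRET fluorescence after 2 hr substrate loading.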

[14] = qHTS assay to identify small molecule agonists of the androgen receptor (AR) signaling pathway in the presence of an antagonist - cell viability counter screen (AID 1259379);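 further: MDA-kb2 human breast cancer cells carrying an MMTV luciferase reporter; series mostly up to about 92 µM; nearly all actives have a fitted effect of over 25% in size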
Summary of the method: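 MDA-kb2 viability measured by CellTiter-Fluor fluorescence in the same wells as the luciferase signal; nilutamide 3.0uM final; 15-point compound titration; 16 hr at 37C.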

[15] = qHTS assay to identify small molecule agonists of the estrogen receptor beta (ER-beta) signaling pathway - cell viability counter screen (AID 1259380); further: nearly all actives have a fitted effect of over 30% in size
Summary of the method: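 Measured: luminescence from CellTiter-Glo after 30 min at room temperature, added to wells already read for the LiveBLAzer FRET reporter (2 hr substrate); ER-beta-UAS-bla HEK293T cells had 16 hr compound treatment at 37C, 5% CO2.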

[16] = qHTS assay to identify small molecule antagonists of the estrogen receptor beta (ER-beta) signaling pathway - cell viability counter screen (AID 1259382); further: series mostly up to about 92 µM; nearly all actives have a fitted effect of over 55% in size
Summary of the method: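 Readout: luminescence, CellTiter-Glo, same wells as bla assay. System: ER-beta-UAS-bla GripTite HEK293T, 2% charcoal-stripped FBS. Exposure: compounds plus 1nM 17-beta-estradiol, 16 hr, 37C.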

[17] = target: Estrogen receptor (Homo sapiens) (UniProt P03372); assay: qHTS assay to identify small molecule agonists of the estrogen receptor alpha (ER-alpha) signaling pathway in the presence of an antagonist (AID 1259383; calls by dose curve; further: top concentration of the series differs between compounds; nearly all actives have a fitted effect of over 15% in size)
Summary of the method: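 Quantitative HTS confirmation: compounds titrated at 15 concentrations onto estrogen-deprived VM7Luc4E2 cells carrying a four-ERE luciferase construct, with ICI-182,780 present at 10.0nM final. Signal is luminescence after 22hr exposure.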

[18] = qHTS assay to identify small molecule agonists or antagonists of the thyroid stimulating hormone receptor (TSHR) signaling pathway - wild type cell line counter screen (AID 1259384; calls by dose curve)
Summary of the method: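 Wild-type HEK293 cells were plated 18 h at 37 C/5% CO2, pin-dosed with compound plus Ro20-1724 medium, held 30 min at room temperature, then given cAMP-d2 and anti-cAMP-cryptate; fluorescence was read after 1 h. Fifteen concentrations, triplicate.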

[19] = target: Androgen receptor (Homo sapiens) (UniProt P10275); assay: qHTS assay to identify small molecule antagonists of the androgen receptor (AR) signaling pathway using the MDA cell line in the presence of 0.5 nM R1881 (AID 1259243); further: nearly all actives have a fitted effect of over 50% in size; further: potency means the concentration at half of the fitted maximal effect
Summary of the method: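 With R1881 held at 0.5 nM (final), compound effects on MMTV-luciferase expression in MDA-kb2 cells were scored by luminescence after a 16 hr, 37C incubation.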

[20] = target: Androgen receptor (Homo sapiens) (UniProt P10275); assay: qHTS assay to identify small molecule agonists of the androgen receptor (AR) signaling pathway in the presence of an antagonist (AID 1259381; calls by dose curve; further: nearly all actives have a fitted effect of over 15% in size)
Summary of the method: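 Luminescent ONE-Glo read, 30min at room temperature, follows 16hr compound exposure (15 concentrations) of MDA-kb2 cells at 37C, 0% CO2, with nilutamide added at 3.0uM final.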

Estrogen receptor (Homo sapiens), sequence (P03372 whole entry, looked up): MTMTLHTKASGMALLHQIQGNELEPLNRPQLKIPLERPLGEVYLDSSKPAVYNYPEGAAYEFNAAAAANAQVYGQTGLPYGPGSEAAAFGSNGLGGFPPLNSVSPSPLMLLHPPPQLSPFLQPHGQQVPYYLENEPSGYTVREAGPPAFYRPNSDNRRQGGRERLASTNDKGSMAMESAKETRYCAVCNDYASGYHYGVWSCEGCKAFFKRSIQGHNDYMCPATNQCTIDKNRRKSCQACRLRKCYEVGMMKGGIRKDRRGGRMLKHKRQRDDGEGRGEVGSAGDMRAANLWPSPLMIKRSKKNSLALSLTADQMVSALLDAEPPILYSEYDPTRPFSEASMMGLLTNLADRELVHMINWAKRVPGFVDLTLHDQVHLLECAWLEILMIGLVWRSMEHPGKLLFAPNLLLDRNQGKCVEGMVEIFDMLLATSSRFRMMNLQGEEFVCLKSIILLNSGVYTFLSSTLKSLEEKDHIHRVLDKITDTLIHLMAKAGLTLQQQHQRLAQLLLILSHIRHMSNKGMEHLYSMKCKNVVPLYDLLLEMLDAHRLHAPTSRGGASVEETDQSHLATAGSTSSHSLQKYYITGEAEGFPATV
Androgen receptor (Homo sapiens), sequence (P10275 whole entry, looked up): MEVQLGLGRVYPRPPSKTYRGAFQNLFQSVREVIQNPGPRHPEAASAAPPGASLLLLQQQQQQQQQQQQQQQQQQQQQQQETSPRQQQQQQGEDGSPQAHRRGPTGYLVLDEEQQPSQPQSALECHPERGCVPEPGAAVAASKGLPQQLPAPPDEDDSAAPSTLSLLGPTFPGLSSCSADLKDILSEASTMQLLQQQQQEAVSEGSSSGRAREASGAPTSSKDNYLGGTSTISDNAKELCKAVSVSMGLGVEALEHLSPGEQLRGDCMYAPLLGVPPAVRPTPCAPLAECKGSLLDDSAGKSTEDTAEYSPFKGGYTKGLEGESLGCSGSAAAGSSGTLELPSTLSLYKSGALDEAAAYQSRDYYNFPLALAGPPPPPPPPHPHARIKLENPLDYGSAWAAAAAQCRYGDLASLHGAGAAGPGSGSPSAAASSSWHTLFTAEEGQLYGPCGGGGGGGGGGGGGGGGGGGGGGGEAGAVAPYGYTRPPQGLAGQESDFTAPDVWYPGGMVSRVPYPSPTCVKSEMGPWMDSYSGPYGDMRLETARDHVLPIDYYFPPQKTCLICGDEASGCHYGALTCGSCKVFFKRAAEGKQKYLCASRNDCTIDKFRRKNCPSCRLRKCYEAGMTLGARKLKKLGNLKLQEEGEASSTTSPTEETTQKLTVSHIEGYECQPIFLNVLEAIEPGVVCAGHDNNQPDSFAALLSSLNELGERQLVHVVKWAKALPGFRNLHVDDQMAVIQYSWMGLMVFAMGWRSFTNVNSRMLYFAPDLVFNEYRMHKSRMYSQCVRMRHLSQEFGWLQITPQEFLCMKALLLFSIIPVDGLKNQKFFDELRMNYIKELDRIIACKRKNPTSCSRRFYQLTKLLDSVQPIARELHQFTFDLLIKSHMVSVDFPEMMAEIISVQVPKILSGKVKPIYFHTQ
Estrogen receptor beta (Homo sapiens), sequence (Q92731 whole entry, looked up): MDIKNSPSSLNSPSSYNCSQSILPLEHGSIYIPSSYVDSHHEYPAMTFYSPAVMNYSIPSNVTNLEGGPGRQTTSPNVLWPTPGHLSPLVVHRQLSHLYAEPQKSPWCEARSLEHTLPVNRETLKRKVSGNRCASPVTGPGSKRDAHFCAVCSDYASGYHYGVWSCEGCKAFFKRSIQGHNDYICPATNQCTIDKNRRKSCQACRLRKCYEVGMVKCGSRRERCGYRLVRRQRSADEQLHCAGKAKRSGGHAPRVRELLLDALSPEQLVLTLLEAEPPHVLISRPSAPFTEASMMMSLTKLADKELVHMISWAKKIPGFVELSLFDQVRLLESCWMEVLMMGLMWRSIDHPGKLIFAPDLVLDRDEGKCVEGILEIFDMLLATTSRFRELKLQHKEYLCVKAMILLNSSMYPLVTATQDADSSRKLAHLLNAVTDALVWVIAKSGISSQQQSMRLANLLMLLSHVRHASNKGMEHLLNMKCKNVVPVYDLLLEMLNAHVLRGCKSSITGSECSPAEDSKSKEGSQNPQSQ

CC1(C)S[C@@H]2[C@H](N=CN3CCCCCC3)C(=O)N2[C@H]1C(=O)O
outcome [1]: inactive | Potency [2]: inactive | outcome [3]: inactive | Potency [4]: inactive | outcome [5]: inactive | Potency [6]: inactive | outcome [7]: inactive | Potency [8]: inactive | Potency [9]: inactive | outcome [10]: inactive | Potency [11]: inactive | Potency [12]: inactive | outcome [13]: inactive | Potency [14]: inactive | Potency [15]: inactive | outcome [16]: inactive | outcome [17]: inactive | outcome [18]: inactive

CN(CCOc1ccc(NS(C)(=O)=O)cc1)CCc1ccc(NS(C)(=O)=O)cc1
outcome [1]: inactive | Potency [2]: inactive | outcome [3]: inactive | Potency [4]: inactive | outcome [5]: inactive | Potency [6]: inactive | outcome [7]: inactive | Potency [8]: inactive | Potency [9]: inactive | outcome [10]: inactive | Potency [11]: inactive | outcome [17]: inactive | outcome [18]: inactive

Oc1ccccc1-c1nnco1
outcome [1]: inactive | Potency [2]: inactive | outcome [3]: inactive | Potency [19]: inactive | Potency [6]: inactive | outcome [7]: inactive | Potency [8]: inactive | Potency [9]: inactive | outcome [10]: inactive | Potency [11]: inactive | Potency [12]: inactive | Potency [14]: inactive | Potency [15]: inactive | Potency [20]: inactive | outcome [16]: inactive | outcome [17]: inactive | outcome [18]: inactive

CN1C(C)(C)CCCC1(C)C
outcome [1]: inactive | Potency [2]: inactive | outcome [3]: inactive | Potency [4]: inactive | outcome [5]: inactive | Potency [6]: inactive | outcome [7]: inactive | Potency [8]: inactive | Potency [9]: inactive | outcome [10]: inactive | Potency [11]: inactive | Potency [14]: inactive | Potency [15]: inactive | outcome [16]: inactive | outcome [17]: inactive | outcome [18]: inactive

O=C(CCNNC(=O)c1ccncc1)NCc1ccccc1
outcome [1]: inactive | Potency [2]: inactive | outcome [3]: inactive | Potency [4]: inactive | outcome [5]: inactive | Potency [6]: inactive | outcome [7]: inactive | Potency [8]: inactive | Potency [9]: inactive | outcome [10]: inactive | Potency [11]: inactive | Potency [15]: inactive | outcome [16]: inactive | outcome [17]: inactive | outcome [18]: inactive

BrCc1cccc(Oc2ccccc2)c1
outcome [1]: inactive | Potency [2]: inactive | outcome [3]: inactive | Potency [19]: 54.5 µM (active) | Potency [6]: inactive | outcome [7]: inactive | outcome [10]: inactive | Potency [11]: inactive | outcome [13]: inactive | Potency [14]: inactive | Potency [15]: inactive | Potency [20]: inactive | outcome [16]: inactive | outcome [18]: inactive

CO[C@@H]1[C@@H](OC(N)=O)[C@@H](O)[C@H](Oc2ccc3c(O)c(NC(=O)c4ccc(O)c(CC=C(C)C)c4)c(=O)oc3c2C)OC1(C)C
outcome [1]: inactive | Potency [2]: inactive | outcome [3]: inactive | Potency [4]: inactive | outcome [5]: inactive | Potency [6]: inactive | outcome [7]: inactive | Potency [8]: inactive | Potency [9]: inactive | outcome [10]: inactive | Potency [11]: inactive | Potency [14]: inactive | Potency [15]: inactive | outcome [16]: inactive | outcome [17]: inactive | outcome [18]: inactive

O=C1c2ccccc2C(=O)C1c1ccccc1
outcome [1]: inactive | Potency [2]: inactive | outcome [3]: inactive | Potency [4]: inactive | outcome [5]: inactive | Potency [6]: inactive | outcome [7]: inactive | Potency [8]: inactive | Potency [9]: inactive | outcome [10]: inactive | Potency [11]: inactive | Potency [14]: inactive | Potency [15]: inactive | outcome [16]: inactive | outcome [17]: inactive | outcome [18]: inactive

COc1ccc(S(=O)(=O)N2c3ccc(Cl)cc3[C@@](O)(c3ccccc3Cl)[C@H]2C(=O)N2CCC[C@@H]2C(N)=O)cc1OC
outcome [1]: inactive | Potency [2]: inactive | outcome [3]: inactive | Potency [4]: inactive | outcome [5]: inactive | Potency [6]: inactive | outcome [7]: inactive | Potency [8]: inactive | outcome [10]: inactive | Potency [11]: inactive | outcome [17]: inactive

CCCCCCCCOS(=O)(=O)O
outcome [1]: inactive | Potency [2]: inactive | outcome [3]: inactive | Potency [4]: inactive | Potency [6]: inactive | outcome [7]: inactive | Potency [8]: inactive | Potency [9]: inactive | outcome [10]: inactive | Potency [11]: inactive | Potency [12]: inactive | outcome [13]: inactive | Potency [14]: inactive | Potency [15]: inactive | outcome [16]: inactive | outcome [17]: inactive | outcome [18]: inactive

CCn1ccc(NS(=O)(=O)c2ccc(N)cc2)nc1=O
outcome [1]: inactive | Potency [2]: inactive | outcome [3]: inactive | Potency [4]: inactive | Potency [6]: inactive | outcome [7]: inactive | Potency [8]: inactive | Potency [9]: inactive | outcome [10]: inactive | Potency [11]: inactive | Potency [12]: inactive | Potency [14]: inactive | Potency [15]: inactive | outcome [16]: inactive | outcome [17]: inactive | outcome [18]: inactive

O=C1CC(c2ccc(Cl)cc2)CC(=O)N1
outcome [1]: inactive | Potency [2]: inactive | outcome [3]: inactive | Potency [4]: inactive | Potency [6]: inactive | outcome [7]: inactive | Potency [8]: inactive | outcome [10]: inactive | Potency [11]: inactive | Potency [12]: inactive | outcome [13]: inactive | Potency [14]: inactive | Potency [15]: inactive | outcome [16]: inactive | outcome [17]: inactive | outcome [18]: inactive

CC(N)C(=O)OC(C)(C)Cc1ccc(Cl)cc1 (stereo unspecified)
outcome [1]: inactive | Potency [2]: inactive | outcome [3]: inactive | Potency [4]: inactive | Potency [6]: inactive | outcome [7]: inactive | Potency [8]: inactive | outcome [10]: inactive | Potency [11]: inactive | Potency [12]: inactive | outcome [13]: inactive | Potency [14]: inactive | Potency [15]: inactive | outcome [16]: inactive | outcome [17]: inactive | outcome [18]: inactive
